Assay outcomes (PubChem BioAssay)
This is one part of a sample in which hits are shown more often than they occur.
Dicer processing = inhibitors of human Dicer processing of pre-microRNA | cat-ELCCA pre-miR-21 Dicer processing, chemiluminescence; active compounds read high | 6% of 47,000 active | z-score at 25 µM; in the data active = z-score above about 3, passing the limit was not always enough;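 also: plate controls were vehicle for no effect and no enzyme for full effect; higher signal means more uncleaved substrate so more Dicer inhibition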
Starred values were filed as active, the others as inactive; ! = repeats disagree.

`COc1cccc(NC(=O)Nc2nnc(COc3ccccc3F)s2)c1` gave Dicer processing 5*.
CN1C(=O)C2(/C(=C(/O)c3ccccc3)C(=O)C(=O)N2CCCN2CCOCC2)c2ccccc21 (stereo unspecified) was read as Dicer processing 5.3*.
`COc1ccc(C(=O)c2sc3nc(-c4ccc(OC)cc4)ccc3c2N)cc1` gave Dicer processing 0.01.
O=C1CC2(CCCC2)C(=O)N1c1ccc(S(=O)(=O)N2CCN(c3nccc(C(F)(F)F)n3)CC2)cc1Cl was read as Dicer processing -0.41.
Screening CCOC(=O)NNC(=S)Nc1cccc(C(F)(F)F)c1 returned Dicer processing -0.65.
Nc1ccc(Sc2nc3ccccc3s2)cc1 was read as Dicer processing 5.2*.
O=C(CSc1ccc2ccccc2n1)Nc1nsc(-c2ccccc2)n1 was read as Dicer processing 2.14.
For COc1ccccc1C1C(C(=O)OCC(C)C)=C(C)NC2=C1C(=O)CC(c1ccccc1)C2 (stereo unspecified) the results were Dicer processing 5.01*.
Screening COc1ccc(C2C3CSc4ccccc4C3=NN2c2ccccc2)cc1 (stereo unspecified) returned Dicer processing -0.66.
Screening C=C1SC(Nc2ccccc2Cl)=NC1(CC)CC returned Dicer processing -0.11.
`COc1nc2c(c(-c3ccc4ccccc4c3)c1C#N)CCc1ccccc1-2` gave Dicer processing -1.35.
Fc1ccc(C2Sc3ccccc3N=C3c4ccccc4OCC32)cc1 (stereo unspecified) was read as Dicer processing -1.42.
CN(C)/C=C(\C(=O)Nc1ccc(F)c(F)c1F)S(=O)(=O)c1ccccc1 was read as Dicer processing -1.06.
`Cc1ccnc(NC(c2ccc(N(C)C)cc2)c2ccc3cccnc3c2O)c1` (stereo unspecified) gave Dicer processing 6.27.
`CC(=O)c1ccc(C#CC(C)(C)O)s1` gave Dicer processing -0.68.
`CCOC(=O)/C(C#N)=C/Nc1nc2ccc(C)cc2s1` gave Dicer processing 2.21.
For CCOC(=O)c1c(NC(=O)Nc2sc(C)c(-c3ccccc3)c2C(=O)OCC)sc(C)c1-c1ccccc1 the results were Dicer processing -1.72.
`CN(C)c1c(F)cc(C(N)=O)cc1F` gave Dicer processing 3.39*.
Screening COc1ccc(S(=O)(=O)Nc2ccc(N3CCOCC3)cc2)cc1 returned Dicer processing -0.27.
Screening Cc1cc(C)c(S(=O)(=O)Nc2ccc(-c3cn4ccccc4n3)cc2)cc1C returned Dicer processing 2.65.
Screening Nc1ccc(-c2nc3ccccc3s2)cc1 returned Dicer processing 2.89.
Screening O=C(OCc1ccc2c(c1)OCO2)OCc1ccc2c(c1)OCO2 returned Dicer processing -0.25.
Screening O=C1OC(c2cccnc2Oc2ccc(Cl)cc2)=N/C1=C\c1ccc(Cl)cc1 returned Dicer processing -0.82.
O=C(O)CCCN1Cc2ccccc2C1 was read as Dicer processing 1.3.
For COc1ccc(N2C(=O)C3C4c5ccccc5C(CO)(c5ccccc54)C3C2=O)cc1 (stereo unspecified) the results were Dicer processing -0.87.
`C=C(C)CSc1nnc2c(n1)[nH]c1ccccc12` gave Dicer processing 3.58*.
COC(=O)C1=C(C)NC2=C(C(=O)CC(c3ccccc3OC)C2)C1c1cccc(OC)c1OC (stereo unspecified) was read as Dicer processing -0.37.
For O=C(Nc1sc2c(c1C(=O)O)CCCC2)c1ccco1 the results were Dicer processing 0.04.
NC(=O)CSc1ccc2ccccc2n1 was read as Dicer processing -0.57.
CC1CN(c2nc3ccccc3nc2SCC(=O)N2CCOCC2)CC(C)O1 (stereo unspecified) was read as Dicer processing 1.08.
COc1ccc(-c2cc(C(F)F)n3ncc(C(=O)N4CCSCC4)c3n2)cc1 was read as Dicer processing 3.04*.
`CCOC(=O)c1cnc(SCC(=O)c2ccc(Cl)c(C)c2)nc1N` gave Dicer processing 1.02.
`Cc1ccc(NC(=O)/C(C#N)=C/c2cc(Br)cs2)cc1Cl` gave Dicer processing 2.09.
For O=C(NCC1CCCO1)C1Sc2nnc(-c3ccccc3)n2NC1c1ccc(Cl)cc1 (stereo unspecified) the results were Dicer processing 1.67.
`Cc1ccc(Nc2cc(-c3ccccc3)nc3ncnn23)cc1` gave Dicer processing 3.18*.
Screening Cc1ccc(-c2nc3cc(Cl)ccc3o2)cc1NC(=O)c1ccc([N+](=O)[O-])o1 returned Dicer processing 0.65.
For Cc1cc(C)c2c3c(sc2n1)C(=O)N(c1cccc(Cl)c1)CC(=O)N3 the results were Dicer processing 0.84.
O=C1NC(c2ccccc2)=N/C1=C/c1ccccc1 was read as Dicer processing -0.81.
Screening O=c1c(Cc2ccc([N+](=O)[O-])cc2)c(-c2ccccc2)sc2ccccc12 returned Dicer processing 3.61*.
OCCNc1ccc2ccccc2n1 was read as Dicer processing 0.45.
Screening Cc1cc(C(=O)NN)nn1-c1c(Cl)cc(Cl)cc1Cl returned Dicer processing 0.49.
c1ccc(Cn2c(NCc3ccco3)nc3ccccc32)cc1 was read as Dicer processing 3.72*.
For O=C1c2cccc3c(Sc4ccccc4)ccc(c23)C(=O)N1CCc1ccccn1 the results were Dicer processing 0.73.
Screening Brc1ccc(-c2nc(-c3ccccn3)no2)cc1 returned Dicer processing 2.09.
COc1ccccc1Nc1nc(Nc2ccccc2OC)nc(N2CCOCC2)n1 was read as Dicer processing 0.22.
Screening Cc1cc(=O)oc2cc(OS(=O)(=O)c3cc(C(F)(F)F)cc(C(F)(F)F)c3)c(Cl)cc12 returned Dicer processing 4.23*.
Cc1ccc(N2C(=O)C3CCC(C)CC3C2=O)cc1 (stereo unspecified) was read as Dicer processing 0.19.
